# Laboratory results published in paper PMC7862700, “An all-to-all approach to the identification of sequence-specific readers for epigenetic DNA modifications on cytosine”.
# Columns and labels:
# Experiment in all cases: DAPPL (digital affinity profiling via proximity ligation, sequencing); 10 mM Tris-HCl pH 7.5, 50 mM NaCl, 1 mM DTT, 4% glycerol, room temperature, 30 min; GST-TFs on glutathione beads, 16-mer random dsDNA library, 0.1% formaldehyde crosslink after washing; high values mean tight binding
# Settings in all cases: protein: recombinant; tags: N-terminal GST; dsDNA, one strand shown
# [1] = biological target: T1, FLI1 (Homo sapiens, UniProt Q01543 1-452)
# T1 sequence: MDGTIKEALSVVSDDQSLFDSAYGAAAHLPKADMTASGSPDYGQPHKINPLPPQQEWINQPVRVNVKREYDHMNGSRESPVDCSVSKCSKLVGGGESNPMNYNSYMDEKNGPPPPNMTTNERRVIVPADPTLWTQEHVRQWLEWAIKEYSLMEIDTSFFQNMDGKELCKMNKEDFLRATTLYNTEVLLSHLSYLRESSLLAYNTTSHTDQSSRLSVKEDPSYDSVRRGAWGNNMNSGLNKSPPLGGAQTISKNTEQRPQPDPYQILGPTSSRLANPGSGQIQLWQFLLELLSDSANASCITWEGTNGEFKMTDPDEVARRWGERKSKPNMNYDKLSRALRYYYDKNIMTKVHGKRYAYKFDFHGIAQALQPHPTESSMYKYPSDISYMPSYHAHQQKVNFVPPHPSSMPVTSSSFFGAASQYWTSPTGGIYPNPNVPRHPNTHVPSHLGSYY
# How it was run: (§1)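 Pools were built from human transcription factors expressed in yeast as GST fusions, captured on glutathione beads and DNA-barcoded, along with a tag-only sample. Incubation with 200 nmole of a 16-mer random double-stranded DNA library lasted 30 min at room temperature in Tris/NaCl/DTT/glycerol buffer, and was followed by washing, 0.1% formaldehyde crosslinking, proximity ligation, PCR amplification and Illumina NextSeq500 sequencing. Binding signal is the quotient of each hexamer's read frequency for a factor and its frequency for the tag-only sample.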
# [2] = biological target: T2, ELK1 (Homo sapiens, UniProt P19419 1-428)
# T2 sequence: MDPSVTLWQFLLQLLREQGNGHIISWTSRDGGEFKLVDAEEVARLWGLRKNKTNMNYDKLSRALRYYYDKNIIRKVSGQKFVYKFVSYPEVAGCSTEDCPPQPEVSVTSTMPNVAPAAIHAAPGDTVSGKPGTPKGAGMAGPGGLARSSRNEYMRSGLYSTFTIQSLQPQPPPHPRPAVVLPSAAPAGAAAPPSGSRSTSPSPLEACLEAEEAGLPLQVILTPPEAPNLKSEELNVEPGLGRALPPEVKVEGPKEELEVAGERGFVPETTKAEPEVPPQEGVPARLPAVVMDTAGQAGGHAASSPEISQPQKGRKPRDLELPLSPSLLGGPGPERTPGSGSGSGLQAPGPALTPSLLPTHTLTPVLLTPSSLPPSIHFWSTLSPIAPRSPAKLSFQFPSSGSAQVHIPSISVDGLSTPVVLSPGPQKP
# How it was run: as §1
# [3] = biological target: T3, GABPA (Homo sapiens, UniProt Q06546 1-454)
# T3 sequence: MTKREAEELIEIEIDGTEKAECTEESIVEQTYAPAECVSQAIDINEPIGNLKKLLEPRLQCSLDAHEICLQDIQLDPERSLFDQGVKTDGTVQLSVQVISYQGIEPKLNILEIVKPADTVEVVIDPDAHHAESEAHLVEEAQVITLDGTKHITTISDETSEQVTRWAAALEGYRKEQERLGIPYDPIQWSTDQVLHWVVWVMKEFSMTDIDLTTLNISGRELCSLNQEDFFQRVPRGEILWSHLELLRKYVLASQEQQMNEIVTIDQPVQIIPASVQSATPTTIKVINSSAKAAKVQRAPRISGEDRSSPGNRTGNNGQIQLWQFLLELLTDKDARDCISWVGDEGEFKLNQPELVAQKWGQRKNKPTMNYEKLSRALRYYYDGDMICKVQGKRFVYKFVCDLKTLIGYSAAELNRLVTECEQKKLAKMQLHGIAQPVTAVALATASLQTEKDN
# How it was run: as §1
# [4] = biological target: T4, ERG (Homo sapiens, UniProt P11308 1-479)
# T4 sequence: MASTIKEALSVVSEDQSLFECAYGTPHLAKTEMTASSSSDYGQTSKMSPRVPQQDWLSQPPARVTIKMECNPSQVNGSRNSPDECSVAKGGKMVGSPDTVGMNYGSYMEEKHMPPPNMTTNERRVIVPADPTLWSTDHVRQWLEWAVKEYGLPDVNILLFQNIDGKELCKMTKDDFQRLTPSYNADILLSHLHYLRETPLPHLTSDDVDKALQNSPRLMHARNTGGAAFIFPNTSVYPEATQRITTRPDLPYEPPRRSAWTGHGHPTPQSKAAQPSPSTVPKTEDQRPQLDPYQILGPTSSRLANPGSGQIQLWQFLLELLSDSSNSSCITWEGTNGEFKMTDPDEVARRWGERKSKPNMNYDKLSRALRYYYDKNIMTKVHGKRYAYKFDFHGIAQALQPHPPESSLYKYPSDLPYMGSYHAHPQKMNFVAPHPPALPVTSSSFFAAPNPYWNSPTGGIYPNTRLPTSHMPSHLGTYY
# How it was run: as §1
# [5] = biological target: ELF1 (Homo sapiens, UniProt P32519 1-619)
# ELF1, sequence (P32519 whole entry): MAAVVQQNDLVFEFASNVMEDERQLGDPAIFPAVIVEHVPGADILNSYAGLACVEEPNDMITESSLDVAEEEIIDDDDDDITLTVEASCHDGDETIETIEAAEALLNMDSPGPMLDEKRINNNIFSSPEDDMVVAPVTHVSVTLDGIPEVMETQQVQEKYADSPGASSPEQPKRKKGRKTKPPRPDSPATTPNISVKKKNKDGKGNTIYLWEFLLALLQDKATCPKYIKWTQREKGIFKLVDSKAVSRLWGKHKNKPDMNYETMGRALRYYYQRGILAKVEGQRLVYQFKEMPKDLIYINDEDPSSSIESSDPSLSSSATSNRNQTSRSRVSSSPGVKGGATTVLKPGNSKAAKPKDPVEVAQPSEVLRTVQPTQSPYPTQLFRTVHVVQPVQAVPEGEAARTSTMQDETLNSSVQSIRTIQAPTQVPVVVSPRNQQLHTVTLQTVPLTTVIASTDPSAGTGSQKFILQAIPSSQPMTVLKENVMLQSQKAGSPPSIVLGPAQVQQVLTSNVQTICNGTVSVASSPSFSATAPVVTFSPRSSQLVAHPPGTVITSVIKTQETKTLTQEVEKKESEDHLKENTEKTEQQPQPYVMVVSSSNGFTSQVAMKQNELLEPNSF
# How it was run: as §1
# [6] = biological target: T5, EHF (Homo sapiens, UniProt Q9NZC4 1-300)
# T5 sequence: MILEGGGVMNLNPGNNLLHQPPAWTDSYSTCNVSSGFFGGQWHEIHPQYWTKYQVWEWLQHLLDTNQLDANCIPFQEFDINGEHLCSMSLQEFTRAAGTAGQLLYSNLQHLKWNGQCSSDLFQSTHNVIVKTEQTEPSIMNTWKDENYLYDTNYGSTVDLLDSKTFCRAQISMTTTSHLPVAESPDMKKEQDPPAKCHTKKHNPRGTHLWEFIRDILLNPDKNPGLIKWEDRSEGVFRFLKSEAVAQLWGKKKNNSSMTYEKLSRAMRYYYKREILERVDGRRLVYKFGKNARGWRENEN
# How it was run: as §1
# [7] = biological target: SPI1 (Homo sapiens, UniProt P17947 1-270)
# How it was run: as §1
# [8] = biological target: SPIB (Homo sapiens, UniProt Q01892 1-262)
# SPIB, sequence (Q01892 whole entry): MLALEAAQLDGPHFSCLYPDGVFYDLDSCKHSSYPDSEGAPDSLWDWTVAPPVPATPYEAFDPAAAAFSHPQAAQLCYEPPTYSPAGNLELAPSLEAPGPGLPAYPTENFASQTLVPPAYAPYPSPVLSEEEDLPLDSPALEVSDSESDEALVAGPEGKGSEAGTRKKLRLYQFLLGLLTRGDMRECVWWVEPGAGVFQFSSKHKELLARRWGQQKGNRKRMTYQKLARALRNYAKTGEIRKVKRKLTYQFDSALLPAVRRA
# How it was run: as §1
# [9] = biological target: ETV5 (Homo sapiens, UniProt P41161 1-510)
# ETV5, sequence (P41161 whole entry): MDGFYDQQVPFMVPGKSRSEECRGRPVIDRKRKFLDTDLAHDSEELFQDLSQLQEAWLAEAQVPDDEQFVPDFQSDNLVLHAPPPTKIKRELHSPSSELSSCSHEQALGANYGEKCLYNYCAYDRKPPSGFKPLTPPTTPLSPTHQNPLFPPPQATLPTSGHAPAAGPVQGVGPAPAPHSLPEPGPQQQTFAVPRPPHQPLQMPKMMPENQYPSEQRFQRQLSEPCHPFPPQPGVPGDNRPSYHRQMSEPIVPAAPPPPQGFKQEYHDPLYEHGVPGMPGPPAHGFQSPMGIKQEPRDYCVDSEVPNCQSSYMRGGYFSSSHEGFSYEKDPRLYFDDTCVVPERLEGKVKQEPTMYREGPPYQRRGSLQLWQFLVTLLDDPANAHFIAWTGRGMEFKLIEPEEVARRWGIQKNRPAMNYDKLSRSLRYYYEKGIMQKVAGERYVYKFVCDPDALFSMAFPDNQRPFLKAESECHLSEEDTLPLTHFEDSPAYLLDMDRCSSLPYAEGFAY
# How it was run: as §1
# [10] = biological target: ELF4 (Homo sapiens, UniProt Q99607 1-663)
# ELF4, sequence (Q99607 whole entry): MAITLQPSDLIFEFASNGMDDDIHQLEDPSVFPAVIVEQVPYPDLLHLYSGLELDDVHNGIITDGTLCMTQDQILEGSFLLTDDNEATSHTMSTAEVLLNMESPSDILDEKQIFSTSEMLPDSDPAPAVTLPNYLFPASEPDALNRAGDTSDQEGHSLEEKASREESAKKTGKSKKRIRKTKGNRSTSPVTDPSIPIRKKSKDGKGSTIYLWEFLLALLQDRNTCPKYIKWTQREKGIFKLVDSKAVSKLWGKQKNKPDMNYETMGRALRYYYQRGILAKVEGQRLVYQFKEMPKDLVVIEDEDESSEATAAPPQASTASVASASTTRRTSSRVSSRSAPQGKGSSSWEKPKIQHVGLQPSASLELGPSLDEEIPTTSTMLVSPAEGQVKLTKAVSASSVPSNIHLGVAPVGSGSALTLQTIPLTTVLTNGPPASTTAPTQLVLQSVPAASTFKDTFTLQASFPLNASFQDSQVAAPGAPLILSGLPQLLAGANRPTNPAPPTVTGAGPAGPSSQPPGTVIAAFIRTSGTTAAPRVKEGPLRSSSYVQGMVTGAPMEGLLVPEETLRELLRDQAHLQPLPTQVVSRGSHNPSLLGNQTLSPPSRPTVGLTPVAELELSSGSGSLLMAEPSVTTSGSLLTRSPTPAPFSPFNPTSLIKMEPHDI
# How it was run: as §1
# [11] = biological target: T6, ELF3 (Homo sapiens, UniProt P78545 1-371)
# T6 sequence: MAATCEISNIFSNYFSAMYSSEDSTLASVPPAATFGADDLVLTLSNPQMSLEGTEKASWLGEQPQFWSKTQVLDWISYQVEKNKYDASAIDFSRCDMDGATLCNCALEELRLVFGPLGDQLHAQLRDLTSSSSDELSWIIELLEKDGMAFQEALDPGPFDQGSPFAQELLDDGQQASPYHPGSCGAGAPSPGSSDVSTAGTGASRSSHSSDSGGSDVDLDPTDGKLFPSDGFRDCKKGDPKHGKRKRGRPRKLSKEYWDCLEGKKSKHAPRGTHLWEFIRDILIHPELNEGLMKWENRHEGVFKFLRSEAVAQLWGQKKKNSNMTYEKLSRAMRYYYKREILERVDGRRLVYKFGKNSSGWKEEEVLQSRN
# How it was run: as §1
# [12] = biological target: ETV1 (Homo sapiens, UniProt P50549 1-477)
# ETV1, sequence (P50549 whole entry): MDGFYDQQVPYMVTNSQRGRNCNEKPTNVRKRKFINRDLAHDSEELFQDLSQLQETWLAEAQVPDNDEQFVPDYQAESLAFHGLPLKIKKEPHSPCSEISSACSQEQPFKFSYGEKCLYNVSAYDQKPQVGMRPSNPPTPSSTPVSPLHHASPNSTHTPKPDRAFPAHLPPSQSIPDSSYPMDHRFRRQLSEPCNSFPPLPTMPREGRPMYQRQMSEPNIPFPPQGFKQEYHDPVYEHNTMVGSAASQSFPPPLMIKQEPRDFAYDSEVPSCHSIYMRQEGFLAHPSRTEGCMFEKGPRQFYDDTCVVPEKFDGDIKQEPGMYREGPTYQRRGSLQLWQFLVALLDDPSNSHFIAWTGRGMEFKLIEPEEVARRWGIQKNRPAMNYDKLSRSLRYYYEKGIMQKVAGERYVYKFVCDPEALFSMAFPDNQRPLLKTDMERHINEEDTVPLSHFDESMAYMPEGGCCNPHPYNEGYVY
# How it was run: as §1
# [13] = biological target: T7, ERF (Homo sapiens, UniProt P50548 1-548)
# T7 sequence: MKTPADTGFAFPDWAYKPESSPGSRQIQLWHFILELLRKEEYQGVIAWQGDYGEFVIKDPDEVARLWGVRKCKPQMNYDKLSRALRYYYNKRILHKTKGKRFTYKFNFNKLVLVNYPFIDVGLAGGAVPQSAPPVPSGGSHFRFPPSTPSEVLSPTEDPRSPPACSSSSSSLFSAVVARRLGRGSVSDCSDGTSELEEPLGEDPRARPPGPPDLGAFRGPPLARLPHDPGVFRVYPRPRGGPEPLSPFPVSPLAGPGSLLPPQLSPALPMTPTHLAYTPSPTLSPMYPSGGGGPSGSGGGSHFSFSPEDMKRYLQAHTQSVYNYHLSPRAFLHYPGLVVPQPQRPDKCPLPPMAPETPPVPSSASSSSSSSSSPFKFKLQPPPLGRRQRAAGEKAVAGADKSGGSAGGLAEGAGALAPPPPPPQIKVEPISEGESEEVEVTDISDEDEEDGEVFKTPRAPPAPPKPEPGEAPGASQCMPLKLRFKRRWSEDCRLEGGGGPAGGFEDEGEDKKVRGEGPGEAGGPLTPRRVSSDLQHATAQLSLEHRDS
# How it was run: as §1
# [14] = biological target: T8, ETV3L (Homo sapiens, UniProt Q6ZN32 1-361)
# T8 sequence: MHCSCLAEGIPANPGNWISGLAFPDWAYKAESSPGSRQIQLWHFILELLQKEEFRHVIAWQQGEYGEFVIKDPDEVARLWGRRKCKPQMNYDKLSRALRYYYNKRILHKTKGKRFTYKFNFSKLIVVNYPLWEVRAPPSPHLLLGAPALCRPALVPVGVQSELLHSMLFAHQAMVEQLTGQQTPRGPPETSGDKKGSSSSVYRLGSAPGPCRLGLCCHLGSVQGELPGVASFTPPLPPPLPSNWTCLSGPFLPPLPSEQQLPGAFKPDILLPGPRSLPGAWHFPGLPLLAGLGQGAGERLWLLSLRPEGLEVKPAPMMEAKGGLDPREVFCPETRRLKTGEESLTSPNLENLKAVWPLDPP
# How it was run: as §1
# [15] = biological target: T9, ETS2 (Homo sapiens, UniProt P15036 1-469)
# T9 sequence: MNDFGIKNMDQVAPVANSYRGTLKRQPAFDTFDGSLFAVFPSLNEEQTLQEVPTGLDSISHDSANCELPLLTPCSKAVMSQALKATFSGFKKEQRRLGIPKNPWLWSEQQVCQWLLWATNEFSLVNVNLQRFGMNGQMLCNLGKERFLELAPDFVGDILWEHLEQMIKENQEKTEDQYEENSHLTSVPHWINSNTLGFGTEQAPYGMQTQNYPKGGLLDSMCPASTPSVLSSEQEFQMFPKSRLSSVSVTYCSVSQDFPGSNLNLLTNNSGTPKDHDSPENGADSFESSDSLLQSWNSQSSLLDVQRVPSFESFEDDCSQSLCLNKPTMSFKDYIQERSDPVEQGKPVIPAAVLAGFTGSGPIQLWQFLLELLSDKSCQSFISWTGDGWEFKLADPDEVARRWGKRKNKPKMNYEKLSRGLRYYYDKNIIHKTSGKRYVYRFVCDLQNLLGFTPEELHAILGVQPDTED
# How it was run: as §1
# [16] = biological target: T10, ETV3 (Homo sapiens, UniProt P41162-2 1-143)
# T10 sequence: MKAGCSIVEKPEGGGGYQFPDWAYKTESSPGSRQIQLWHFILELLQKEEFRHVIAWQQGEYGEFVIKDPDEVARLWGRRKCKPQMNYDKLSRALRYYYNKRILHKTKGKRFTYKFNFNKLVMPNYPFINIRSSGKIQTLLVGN
# How it was run: as §1
# [17] = biological target: ETV6 (Homo sapiens, UniProt P41212 1-452)
# ETV6, sequence (P41212 whole entry): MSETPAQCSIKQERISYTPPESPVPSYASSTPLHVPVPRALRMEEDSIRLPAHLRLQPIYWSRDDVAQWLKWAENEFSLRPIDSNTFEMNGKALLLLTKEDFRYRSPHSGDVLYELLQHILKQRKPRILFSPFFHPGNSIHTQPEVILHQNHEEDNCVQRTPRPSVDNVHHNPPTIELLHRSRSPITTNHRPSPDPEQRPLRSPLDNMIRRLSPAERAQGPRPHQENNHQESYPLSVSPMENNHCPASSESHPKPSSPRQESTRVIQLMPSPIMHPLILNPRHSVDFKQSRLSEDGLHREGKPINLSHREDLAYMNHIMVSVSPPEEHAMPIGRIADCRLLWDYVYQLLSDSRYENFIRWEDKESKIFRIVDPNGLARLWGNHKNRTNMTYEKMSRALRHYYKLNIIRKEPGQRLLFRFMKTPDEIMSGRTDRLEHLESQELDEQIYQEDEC
# How it was run: as §1
sequence,measurement,setting,value
ACGGCA,binding signal,[1],"1.04 fold enrichment (6-mer frequency, TF over GST control)"
same,binding signal,[2],"1.01 fold enrichment (6-mer frequency, TF over GST control)"
same,binding signal,[3],"1.1 fold enrichment (6-mer frequency, TF over GST control)"
same,binding signal,[4],"1.03 fold enrichment (6-mer frequency, TF over GST control)"
same,binding signal,[5],"1.04 fold enrichment (6-mer frequency, TF over GST control)"
same,binding signal,[6],"1.11 fold enrichment (6-mer frequency, TF over GST control)"
same,binding signal,[7],"1.05 fold enrichment (6-mer frequency, TF over GST control)"
same,binding signal,[8],"1.1 fold enrichment (6-mer frequency, TF over GST control)"
same,binding signal,[9],"1.13 fold enrichment (6-mer frequency, TF over GST control)"
same,binding signal,[10],"1.06 fold enrichment (6-mer frequency, TF over GST control)"
same,binding signal,[11],"1.1 fold enrichment (6-mer frequency, TF over GST control)"
same,binding signal,[12],"1.03 fold enrichment (6-mer frequency, TF over GST control)"
same,binding signal,[13],"1.01 fold enrichment (6-mer frequency, TF over GST control)"
same,binding signal,[14],"1.1 fold enrichment (6-mer frequency, TF over GST control)"
same,binding signal,[15],"1.09 fold enrichment (6-mer frequency, TF over GST control)"
same,binding signal,[16],"1.06 fold enrichment (6-mer frequency, TF over GST control)"
same,binding signal,[17],"1.14 fold enrichment (6-mer frequency, TF over GST control)"
